Laboratory results published in the supplement of paper PMC10681739.

Experiments:
ETS1 [1] = molecular target: T1, ETS1 (UniProt P14921); assay: ETS1 binding intensity (PBM fluorescence), ETS1 alone (arbitrary fluorescence units); higher = stronger binding; conditions: ETS1 concentration 1 nM; RUNX1 concentration 0 nM
T1 sequence: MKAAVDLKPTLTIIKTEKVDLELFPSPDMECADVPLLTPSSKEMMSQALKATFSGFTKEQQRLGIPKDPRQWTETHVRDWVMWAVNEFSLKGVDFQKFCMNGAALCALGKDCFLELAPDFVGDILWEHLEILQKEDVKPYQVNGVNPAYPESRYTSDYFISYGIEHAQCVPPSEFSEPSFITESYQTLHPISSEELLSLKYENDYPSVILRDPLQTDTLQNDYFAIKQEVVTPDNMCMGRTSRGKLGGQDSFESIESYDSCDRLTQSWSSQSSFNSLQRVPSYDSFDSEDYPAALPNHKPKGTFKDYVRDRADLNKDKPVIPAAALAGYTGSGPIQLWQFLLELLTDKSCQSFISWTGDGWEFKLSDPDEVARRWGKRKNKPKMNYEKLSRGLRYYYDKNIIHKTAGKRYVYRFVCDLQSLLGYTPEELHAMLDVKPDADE

RUNX1 [2] = molecular target: RUNX1 (UniProt Q01196); assay: RUNX1 binding intensity (PBM fluorescence), RUNX1 alone (arbitrary fluorescence units); higher = stronger binding; conditions: RUNX1 concentration 2 nM; ETS1 concentration 0 nM
Experimental: (§1)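 Cooperative gcPBM on 36-bp genomic probes with neighbouring ETS1 and RUNX1 sites. Recombinant human RUNX1 (2 nM) was incubated alone or with ETS1 (25 nM) and detected with anti-RUNX1 antibody plus Alexa488 secondary. Values are medians over 4 replicate spots; the RUNX1+ETS1 data were normalised to the RUNX1-only data. The probes sit in constant array flanks that are not printed.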

ETS1 [3] = molecular target: T1, ETS1; assay: ETS1 binding intensity (PBM fluorescence) in presence of RUNX1, normalised to ETS1-only experiment (arbitrary fluorescence units); higher = stronger binding; conditions: ETS1 concentration 1 nM; RUNX1 concentration 25 nM
RUNX1 [4] = molecular target: RUNX1 (UniProt Q01196); assay: RUNX1 binding intensity (PBM fluorescence) in presence of ETS1, normalised to RUNX1-only experiment (arbitrary fluorescence units); higher = stronger binding; conditions: RUNX1 concentration 2 nM; ETS1 concentration 25 nM
Experimental: as §1
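Wherever RUNX1 binding intensity (PBM fluorescence) in presence of ETS1, normalised to RUNX1-only experiment is given: Full-length recombinant human ETS1 or RUNX1 bound to double-stranded 36-bp genomic probes on microarrays, detected by protein-specific primary antibody and Alexa488 secondary, spot fluorescence as median of four replicate spots.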
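Wherever RUNX1 binding intensity (PBM fluorescence), RUNX1 alone is given: Full-length recombinant human RUNX1 bound to double-stranded 36-bp genomic probes on a high-density microarray, scored as Alexa488 fluorescence per spot via anti-RUNX1 antibody, median of four replicate spots.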

Chain of RUNX1 (Q01196 whole entry): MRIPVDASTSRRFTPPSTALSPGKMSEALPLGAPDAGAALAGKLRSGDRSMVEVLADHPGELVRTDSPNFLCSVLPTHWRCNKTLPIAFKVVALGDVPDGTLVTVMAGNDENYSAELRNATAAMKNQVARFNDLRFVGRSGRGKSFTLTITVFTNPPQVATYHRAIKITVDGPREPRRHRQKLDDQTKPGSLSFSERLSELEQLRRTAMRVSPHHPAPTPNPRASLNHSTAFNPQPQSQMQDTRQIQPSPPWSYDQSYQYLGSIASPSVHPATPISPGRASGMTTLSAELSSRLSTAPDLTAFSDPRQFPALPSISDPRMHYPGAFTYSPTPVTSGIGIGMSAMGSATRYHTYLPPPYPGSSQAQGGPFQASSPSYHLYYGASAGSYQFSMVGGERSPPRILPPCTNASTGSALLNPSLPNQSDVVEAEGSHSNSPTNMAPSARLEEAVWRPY

GAGACTTTCGCTTCCGGCTGCCGCAGGCGCTTCGCT
ETS1 binding intensity (ETS1 [1]): 1830
RUNX1 binding intensity (RUNX1 [2]): 710
ETS1 binding intensity (ETS1 [3]): 1700
RUNX1 binding intensity (RUNX1 [4]): 1550

GTCCTCCACTATTGTTTCCGGCCGCAGCAGAGGCGG
ETS1 binding intensity (ETS1 [1]): 1870
RUNX1 binding intensity (RUNX1 [2]): 1070
ETS1 binding intensity (ETS1 [3]): 2090
RUNX1 binding intensity (RUNX1 [4]): 2170

CTGCGTTTCCTCTGAGTTTTGCATGTTGAGGTTGGA
ETS1 binding intensity (ETS1 [1]): 462
RUNX1 binding intensity (RUNX1 [2]): 877
ETS1 binding intensity (ETS1 [3]): 382
RUNX1 binding intensity (RUNX1 [4]): 1280

CCGCTTCCTTAGAGGTTAAGTGGTGGTGGTTCAGTT
ETS1 binding intensity (ETS1 [1]): 473
RUNX1 binding intensity (RUNX1 [2]): 856
ETS1 binding intensity (ETS1 [3]): 391
RUNX1 binding intensity (RUNX1 [4]): 1230

CGAAGCCAGGAAATAAGGATAAACCACAGAAAGAAA
ETS1 binding intensity (ETS1 [1]): 1060
RUNX1 binding intensity (RUNX1 [2]): 1260
ETS1 binding intensity (ETS1 [3]): 3180
RUNX1 binding intensity (RUNX1 [4]): 2010

CTTCTTTCCAGAGGATGTGGCTTCAGCGGGAGAGCT
ETS1 binding intensity (ETS1 [1]): 1250
RUNX1 binding intensity (RUNX1 [2]): 817
ETS1 binding intensity (ETS1 [3]): 1830
RUNX1 binding intensity (RUNX1 [4]): 1030

GTTTAACAGGAAACCCTGCAGACCACAGGTTCTGTC
ETS1 binding intensity (ETS1 [1]): 1220
RUNX1 binding intensity (RUNX1 [2]): 807
ETS1 binding intensity (ETS1 [3]): 3630
RUNX1 binding intensity (RUNX1 [4]): 1680

AGCTCTGCCAGGAAGTGAGAACCACAGGCCTCCCCT
ETS1 binding intensity (ETS1 [1]): 1570
RUNX1 binding intensity (RUNX1 [2]): 837
ETS1 binding intensity (ETS1 [3]): 3140
RUNX1 binding intensity (RUNX1 [4]): 1350

CCTTTCCGCGAGACCTTCCGCGGTTATCCAGCGAGT
ETS1 binding intensity (ETS1 [1]): 372
RUNX1 binding intensity (RUNX1 [2]): 1160
ETS1 binding intensity (ETS1 [3]): 481
RUNX1 binding intensity (RUNX1 [4]): 1510

GGCAAACAGGAAACACTCCCAGGGCTGTGGGCTCCT
ETS1 binding intensity (ETS1 [1]): 1550
RUNX1 binding intensity (RUNX1 [2]): 727
ETS1 binding intensity (ETS1 [3]): 1790
RUNX1 binding intensity (RUNX1 [4]): 1150

AGACAGGAGTTCAGGAAGCTGCGGTCTAGATTATGT
ETS1 binding intensity (ETS1 [1]): 754
RUNX1 binding intensity (RUNX1 [2]): 1210
ETS1 binding intensity (ETS1 [3]): 6250
RUNX1 binding intensity (RUNX1 [4]): 1710

CTGAGCAAAAGGAGGAAGCTGTGGTCTGTGTACCCA
ETS1 binding intensity (ETS1 [1]): 606
RUNX1 binding intensity (RUNX1 [2]): 810
ETS1 binding intensity (ETS1 [3]): 1800
RUNX1 binding intensity (RUNX1 [4]): 945

GTGAGCCTGTAAAGGAAATTGAGGTTATGTGGCTCA
ETS1 binding intensity (ETS1 [1]): 981
RUNX1 binding intensity (RUNX1 [2]): 694
ETS1 binding intensity (ETS1 [3]): 1770
RUNX1 binding intensity (RUNX1 [4]): 864

GACATCTTCCGGTTGCTACAGGTTACGGCGGTTGCT
ETS1 binding intensity (ETS1 [1]): 2700
RUNX1 binding intensity (RUNX1 [2]): 778
ETS1 binding intensity (ETS1 [3]): 2640
RUNX1 binding intensity (RUNX1 [4]): 1640

CCCAACCATTTCCGCCACACCTCCAACCCACTGCCG
ETS1 binding intensity (ETS1 [1]): 647
RUNX1 binding intensity (RUNX1 [2]): 2030
ETS1 binding intensity (ETS1 [3]): 542
RUNX1 binding intensity (RUNX1 [4]): 4660

CCCGGGGGCAGGAAATGTCGCCTTACCCACAGCCTT
ETS1 binding intensity (ETS1 [1]): 2470
RUNX1 binding intensity (RUNX1 [2]): 873
ETS1 binding intensity (ETS1 [3]): 5930
RUNX1 binding intensity (RUNX1 [4]): 1210

GCACCGTACCCGGAACTGCTCCCTCCCGCAGGCGCA
ETS1 binding intensity (ETS1 [1]): 539
RUNX1 binding intensity (RUNX1 [2]): 930
ETS1 binding intensity (ETS1 [3]): 540
RUNX1 binding intensity (RUNX1 [4]): 950

AGGCCCACCTGCTGCGGATGTGGTCTCTGTGTGTGC
ETS1 binding intensity (ETS1 [1]): 2340
RUNX1 binding intensity (RUNX1 [2]): 774
ETS1 binding intensity (ETS1 [3]): 6240
RUNX1 binding intensity (RUNX1 [4]): 1340

TTCGGATTCCCGGAAGAACCCGCAGCAGCTCCCAGG
ETS1 binding intensity (ETS1 [1]): 792
RUNX1 binding intensity (RUNX1 [2]): 789
ETS1 binding intensity (ETS1 [3]): 1020
RUNX1 binding intensity (RUNX1 [4]): 1190
